# According to PubChem BioAssay (NCATS):
# Results filed as inconclusive are left out. Where a call stands in place of a potency, no number is given. Calls of active or inactive are those of the source. Calls come from the whole dose curve; as a rule, active = well fitted inhibition curve with a large enough effect; inconclusive = small, poorly fitted or top-dose-only effect, or effect the other way; inactive = flat fitted curve, though single readings scatter.
# Assay: qHTS for Inhibitors of Plasmodium falciparum (CP250) proliferation (AID 504320)
# Conditions: P. falciparum CP250 in erythrocytes, SYBR Green DNA, 72 h; series mostly up to 6.7 µM
# Procedure, shortened: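 Erythrocytes infected with P. falciparum line (0.3% parasitemia, 2.5% hematocrit final) incubated with compounds 72 h at 37 °C, 5% CO2; SYBR Green lysis buffer added, fluorescence read next day. Normalized to 0.29 uM artemisinin and DMSO.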
row,SMILES,Potency
1,CC(=O)OC[C@H]1O[C@H](CC=NO[C@@H](C)c2cn([C@H](CO)Cc3ccccc3)nn2)C=C[C@@H]1OC(C)=O,inactive
2,COc1cc2c(c(OC)c1)[C@H](C=Cc1ccccc1)[C@@H]([C@H](O)CO)OC2,inactive
3,C[C@@H]1CC[C@H]2C(=O)O[C@@H](Cc3ccccc3)CN2[C@@H]1c1ccc(Br)cc1,inactive
4,COC(=O)N[C@@H](c1cccc(F)c1)[C@@H](C)[N+](=O)[O-],inactive
5,CCN1C(=NCc2ccc(OC)cc2)NC(c2cccc(F)c2)C(C(=O)OC)=C1C (centres undefined),inactive
6,CCOC(=O)C1=CN(CCC=C(C)C)C(=O)NC1c1ccccc1 (centres undefined),inactive
7,CC(C)CON=C1C[C@@H](O)[C@@H](O)[C@@H]2[C@H]3C(=O)N(Cc4ccccc4)C(=O)[C@@H]3CC[C@@H]12,inactive
8,CC1(O)C(=O)C=C2C=C(c3ccc(C#N)cc3)OC=C2C1=O (centres undefined),inactive
9,COC(=O)CC=C[C@@H](C)[C@@H](C=NO[C@H](C)c1cn([C@H](CO)Cc2ccccc2)nn1)NS(=O)(=O)c1ccc(C)cc1,inactive
10,C[C@H]1Cc2c(-c3ccccc3)nc3c(c2CO1)CN(S(=O)(=O)c1ccc(Cl)c2nonc12)CC3,inactive
11,CCN1C(=NCCCCO)N[C@@H](CCc2ccccc2)[C@H](C(=O)OC)[C@H]1C,inactive
12,COC(=O)N(C=Cc1ccc(OC)cc1)CCc1ccc(OC)c(OC)c1,inactive
13,Cc1noc(C)c1S(=O)(=O)N1CCc2nc(COc3ccccc3)c3c(c2C1)CO[C@@H](C)C3,inactive
14,C=C1C2c3ccccc3C(CC2(C)O[Si](C)(C)C)N1C(=O)OC (centres undefined),inactive
